Data as given in PubChem BioAssay.
Activity calls are given as the source filed them. Unless noted, no rule for the calls is given here.

Experiments:
[1] = tested on: Wnt5a (protein binding on small-molecule microarray); test: small molecules binding Wnt5a protein – biophysical, small-molecule microarray, 635/667 nm fluorescence, primary screen (AID 1142); details: 635 nm fluorescence, higher = more signal;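 also: fluorescence read at 667 nm with signal to noise per printed feature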
[2] = ATP-based viability of Huh7 replicon cells – cell-based, CellTiter-Glo luminescence, basal, 48 h, cytotoxicity control for HCV replication inhibitor project, primary screen (AID 1143); details: higher = more signal, called active from +8 up or from −8 down;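 also: Huh7 hepatoma cells carrying a hepatitis C replication reporter with no stimulus; test concentration not given here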
[3] = Pseudomonas biofilm growth suppression – PAO1 strain, BacTiter-Glo luminescence, LB-PBS, primary screen (AID 1144); details: P. aeruginosa PAO1 biofilm, 12 h, higher = more signal
[4] = basal CRE-LacZ reporter activity in PC12 – cell-based, unstimulated, primary screen (AID 1145); details: no forskolin, luminescence, 4.5 h, higher = more signal, called active from +8 up or from −8 down
[5] = forskolin-driven CRE-LacZ activity in PC12 – cell-based, CRE-LacZ reporter, forskolin-stimulated, primary screen (AID 1146); details: luminescence, 4.5 h, higher = more signal, called active from +8 up or from −8 down;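 also: PC12 cells with 6xCRE LacZ reporter stimulated by forskolin 10 µM; beta-galactosidase reporter signal reflecting CREB driven transcription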
[6] = biological target: Streptavidin (Streptomyces avidinii) (UniProt P22629); test: compounds binding control protein streptavidin – biophysical, small-molecule microarray, 635/667 nm fluorescence, artefact control for SMM compound annotation, primary screen (AID 1147); details: higher = more signal;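 also: signal reflects streptavidin binding to arrayed compounds as a control protein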
[7] = probe aInhba binding on compound microarray – biochemical, small-molecule microarray, 635/667 nm fluorescence, primary screen (AID 1148); details: higher = more signal;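 also: score merges 667nm spot fluorescence with signal-to-noise for antibody binding to printed compounds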
Torsin-1A (Homo sapiens) [8] = biological target: Torsin-1A (Homo sapiens) (UniProt O14656); test: TOR1A wild-type binding on microarray – cell lysate, small-molecule microarray, lysate, 635/667 nm, primary screen (AID 1149); details: COS7 hTOR1A-WT lysate, 635 nm fluorescence, higher = more signal
Torsin-1A (Homo sapiens) [9] = biological target: Torsin-1A (Homo sapiens) (UniProt O14656); test: torsin A mutant lysate binding on microarrays – cell lysate, small-molecule microarray, COS7 lysate, 635/667 nm fluorescence, primary screen (AID 1150); details: COS7 hTOR1A mutant lysate, 635 nm fluorescence, higher = more signal;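 also: score pools 667 nm emission and signal to noise measuring lysate protein binding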
[10] = tested on: Sonic hedgehog protein (Shh); test: Sonic hedgehog microarray binding compounds – biochemical, small-molecule microarray, 635/667 nm fluorescence, primary screen (AID 1151); details: 635 nm fluorescence, higher = more signal;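 also: Shh protein binding to compounds spotted on small-molecule microarray slides; score combines spot fluorescence intensity with signal-to-noise across triplicate slides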

Sequence of Streptavidin (Streptomyces avidinii) (P22629 whole entry, looked up): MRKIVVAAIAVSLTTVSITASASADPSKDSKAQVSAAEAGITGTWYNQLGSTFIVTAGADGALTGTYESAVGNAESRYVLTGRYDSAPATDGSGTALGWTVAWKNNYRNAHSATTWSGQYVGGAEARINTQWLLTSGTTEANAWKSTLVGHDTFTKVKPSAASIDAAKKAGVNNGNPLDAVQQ
Sequence of Torsin-1A (Homo sapiens) (O14656 whole entry, looked up): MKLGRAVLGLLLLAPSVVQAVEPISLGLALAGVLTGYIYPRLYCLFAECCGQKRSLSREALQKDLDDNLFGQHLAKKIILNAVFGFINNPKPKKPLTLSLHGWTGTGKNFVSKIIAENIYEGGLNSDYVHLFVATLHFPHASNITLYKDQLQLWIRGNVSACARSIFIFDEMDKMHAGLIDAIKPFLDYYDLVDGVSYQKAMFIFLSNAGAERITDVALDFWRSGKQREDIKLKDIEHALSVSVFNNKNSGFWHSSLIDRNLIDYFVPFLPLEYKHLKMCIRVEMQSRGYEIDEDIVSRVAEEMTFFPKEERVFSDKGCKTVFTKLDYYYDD

Compound	composite z-score [1]	z-score [2]	z-score [3]	z-score [4]	z-score [5]	composite z-score [6]	composite z-score [7]	composite z-score (Torsin-1A (Homo sapiens) [8])	composite z-score (Torsin-1A (Homo sapiens) [9])	composite z-score [10]
C=CCOC(=O)[C@H]1[C@@H]2C(=O)O[C@@H](c3ccccc3)[C@@H](c3ccccc3)N2[C@@H](c2ccc(OCCOC(=O)[C@@H]3C[C@@H]4C(=O)N[C@@H](CC(C)C)C(=O)N4[C@@H]3c3ccc(O)cc3)cc2)[C@]12C(=O)Nc1ccccc12	0.384	-1.37 (inactive)	-1.04 (inactive)	-0.541 (inactive)	0.0707 (inactive)	0.359	0.0442	0.941	0.95	2.08
COCCCNC(=O)[C@@H]1c2ccccc2C(=O)N(Cc2ccccc2Cl)[C@H]1c1ccc(CO)cc1	-0.0355	-0.0743 (inactive)	0.66 (inactive)	-0.179 (inactive)	-0.268 (inactive)	0.128	0.326	0.494	0.857	0.861
CC1CC/C=C\[C@H]2OC34C=CCN(C(C)(C)C)C(=O)[C@H]3N(C(C)CO)C(=O)[C@@H]4C2C(=O)O1 (stereo not given in full)	-0.273	0.4 (inactive)	1.01 (inactive)	-0.22 (inactive)	0.826 (inactive)	-1.3	-0.128	-0.468	-0.441	0.622
CC(C)C(CO)N1C(=O)[C@@H]2C3C(=O)OCCC/C=C\[C@H]3OC23C=CCN(CCN2CCOCC2)C(=O)[C@@H]13 (stereo not given in full)	0.0992	0.39 (inactive)	0.723 (inactive)	-0.212 (inactive)	-0.0271 (inactive)	-0.578	-0.251	-0.111	-0.184	0.856
COC(=O)[C@H](Cc1ccccc1)N1CC2=C[C@@H](C3CC3)n3c(=O)n(C)c(=O)n3[C@H]2[C@@H]1[C@@H](O)Cc1ccccc1	0.0601	-1.18 (inactive)	0.39 (inactive)	2.03 (inactive)	-0.269 (inactive)	0.462	-0.0589	0.413	-0.0857	1.4
COc1ccc([Si](C)(C)[C@@H]2[C@@H](CCO)O[C@]3(C(=O)N(Cc4ccc(N(C=O)c5ccccc5)cc4)c4ccccc43)[C@H]2C)cc1	0.0862	-6.2 (inactive)	0.00917 (inactive)	4.55 (inactive)	1.03 (inactive)	0.426	0.106	0.164	0.469	0.868
COc1cc2c(cc1OC)CN(C(=O)[C@@H]1[C@H]3C(=O)O[C@H](c4ccccc4)[C@H](c4ccccc4)N3[C@H](c3ccccc3OCCO)[C@@]13C(=O)Nc1ccc(C#CCCO)cc13)CC2	0.283	-1.65 (inactive)	0.219 (inactive)	0.505 (inactive)	-0.988 (inactive)	0.442	0.196	0.0499	0.344	1.13
[N-]=[N+]=NCc1ccccc1C[C@]1(C(N)=O)COC(c2ccc(OCCCO)cc2)=N1	0.217	-2.4 (inactive)	-0.602 (inactive)	-0.585 (inactive)	-1.68 (inactive)	0.468	0.189	0.728	0.972	-0.584
CC(=O)NCCCC[C@@H]1NC(=O)[C@@H]2C[C@H](C(=O)NCCCCCNC(=O)CS)[C@H](c3cccc(OCCO)c3)N2C1=O	-0.149	-1.12 (inactive)	-0.617 (inactive)	-1.48 (inactive)	-1.4 (inactive)	-0.526	-0.101	0.653	0.541	1.62
COC(=O)[C@@]1(Cc2ccc(OC)cc2)[C@H]2c3cc(C(=O)N(C)C)n(Cc4ccccn4)c3C[C@H]2CN1C(=O)c1ccccc1	0.164	-1.17 (inactive)	0.691 (inactive)	1.16 (inactive)	0.97 (inactive)	2.57	0.322	0.192	1.59	-0.403
CCCCCCc1nc(-c2cc(C)c(OC)c(C)c2)cc2c1[Si](C(C)C)(C(C)C)OC2	-0.227	-2.72 (inactive)	-0.661 (inactive)	-0.0989 (inactive)	0.0738 (inactive)	0.0643	0.131	-0.646	-0.384	0.985
COc1ccc(/C=C/C=O)cc1	0.156	0.0307 (inactive)	-0.577 (inactive)	0.209 (inactive)	0.561 (inactive)	0.166	-0.102	-0.238	0.0564	1.6
CCOC(=O)C[C@H]1[C@H](OC(=O)c2ccccc2-c2ccccc2)[C@@H](NC(=O)CC(C)C)c2cc(OCCCO)ccc2N1C(=O)Cc1ccc(OC)cc1	-0.0051	-0.386 (inactive)	0.393 (inactive)	6.91 (inactive)	0.0967 (inactive)	0.0802	-0.179	0.0776	0.199	0.222
COC(=O)C(CC#Cc1ccc2c(c1)[C@]1(C(=O)N2)[C@H](c2ccc(OCCO)cc2)N2[C@H](c3ccccc3)[C@H](c3ccccc3)OC(=O)[C@H]2[C@@H]1C(=O)Nc1nc2ccccc2s1)C(=O)OC	0.35	-1.68 (inactive)	-1.39 (inactive)	-0.375 (inactive)	1.33 (inactive)	1.53	-0.157	1.36	0.414	0.588
Cc1ccc(S[C@]2(C(=O)NC3CC3)CC(=O)N(Cc3ccccc3)[C@@H]2c2ccc(CO)cc2I)cc1	-0.232	-2.1 (inactive)	-0.0682 (inactive)	1.04 (inactive)	1.03 (inactive)	-0.716	0.235	-1.19	-1.63	-0.517
